From PubChem BioAssay come the findings set out here.

The other results are listed elsewhere or left out. Activity calls are given as the source filed them. Cut-off read from the data, not from the text of the source, unless noted: active = inhibition above about 40%; inactive = the rest.

Broadly, the inhibition is the relative decrease from the control value, in per cent.

The nature of test [1]: inhibition of PEG-3 promoter luciferase signal – cell-based, HeLa, luciferase reporter, single concentration, confirmation (AID 602417;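 active = at 20 µM dose, 40% or more inhibition averaged across four replicates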). Particulars: HeLa PEG-Prom luciferase reporter, luminescence, overnight; at 20 µM; stronger effect = higher value. A general note: Reporter assays use an easily measured gene product as a stand-in for the process of interest.
Test [2] concerns the target PEG-3 (UniProt Q6IN02). The experiment in a line: inhibition of PEG-3 promoter-driven reporter – cell-based, HeLa, luciferase, CREF/GAPDH counter-screen panel, dose response (AID 624167). Particulars: CREF/GAPDH counter-screens; HeLa PEG-Prom luciferase reporter, overnight, run 1, dose range 1, at 100 µM (top of the series) unless noted. For orientation: Counterscreens check selectivity or assay interference.

Test [3] addresses PEG-3 (UniProt Q6IN02). The test is described as above. Particulars: CREF/GAPDH counter-screens; HeLa PEG-Prom luciferase reporter, overnight, run 2, dose range 1, at 100 µM (top of the series) unless noted.
Test [4] is described as follows: NF-kB reporter suppression in CF airway cells – cell-based, GFP fluorescence, single concentration, confirmation (AID 602472).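 Note: stimulus PAF is a Pseudomonas aeruginosa filtrate and not platelet activating factor; plate controls were DMSO wells with stimulus for no effect and unstimulated DMSO wells for full effect.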 Particulars: KKLEB CF airway cells, PAF-induced NF-kB-GFP fluorescence, overnight; at 5 µM; stronger effect = higher value.
A short description of test [5]: NFkB reporter suppression in cystic fibrosis bronchial cells – cell-based, uHTS hits, panel, cytotoxicity readout, dose response (AID 624344). Particulars: CF bronchial epithelial cells, PAF-induced NFkB reporter inhibition, with PAF, run 1; at 79 µM (top of the series) unless noted.
Assay in test [6]: as above
Particulars: CF bronchial epithelial cells, PAF-induced NFkB reporter inhibition, with PAF, run 2; at 79 µM (top of the series) unless noted.

The test system of test [7] is Rat fibroblasts (CREF). The test is described as follows: inhibition of PEG-3 promoter-driven reporter – cell-based, HeLa, luciferase, CREF/GAPDH counter-screen panel, dose response (AID 624167). Particulars: CREF/GAPDH counter-screens; run 1, dose range 1, at 100 µM (top of the series).
In test [8] the test system is Rat fibroblasts (CREF). The description is as above. Particulars: CREF/GAPDH counter-screens; run 2, dose range 1, at 100 µM (top of the series).

PEG-3, sequence (Q6IN02 whole entry, looked up): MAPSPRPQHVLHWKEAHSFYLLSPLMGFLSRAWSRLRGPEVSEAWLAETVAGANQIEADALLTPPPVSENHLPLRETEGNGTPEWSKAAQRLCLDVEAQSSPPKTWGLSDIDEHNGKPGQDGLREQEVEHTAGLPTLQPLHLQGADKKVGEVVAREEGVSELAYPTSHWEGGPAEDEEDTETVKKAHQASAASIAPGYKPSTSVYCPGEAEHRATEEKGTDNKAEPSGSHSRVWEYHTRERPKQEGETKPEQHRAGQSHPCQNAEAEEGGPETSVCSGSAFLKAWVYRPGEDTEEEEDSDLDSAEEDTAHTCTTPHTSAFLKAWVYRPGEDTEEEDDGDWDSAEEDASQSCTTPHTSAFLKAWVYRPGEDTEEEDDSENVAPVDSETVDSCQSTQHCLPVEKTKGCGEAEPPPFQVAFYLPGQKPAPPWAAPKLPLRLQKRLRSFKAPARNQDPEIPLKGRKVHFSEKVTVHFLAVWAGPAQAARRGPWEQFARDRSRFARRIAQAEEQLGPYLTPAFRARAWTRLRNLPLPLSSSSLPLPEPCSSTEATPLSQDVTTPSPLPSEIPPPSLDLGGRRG

Turning to `Cc1nc(SCC(=O)Nc2cc(C)on2)c2c(C)c(C)sc2n1`, the inhibition in test [1] is 33.6% (inactive).
As to `CNC(=O)c1ccsc1NC(=O)c1ccc(S(=O)(=O)N2CCc3ccccc32)cc1`, the inhibition is 52.4% (active) in test [1], 65% in test [2] and 63.5% in test [3].
Consider `O=C(NCCN1CCOCC1)c1ccc(/C=C2\Sc3ccccc3N(Cc3ccc(F)cc3)C2=O)cc1`, for which the inhibition in test [1] is 42.8% (active).
On the same count and under the same terms, next, `Cc1nnc(SCC(=O)N2c3ccccc3C(C)(c3ccc(Cl)cc3)CC2(C)C)s1` (stereo not drawn): 38.4% (inactive).
Turning to `CCN1CCN(c2nc(Nc3cc(OC)ccc3OC)nc(Nc3cc(OC)ccc3OC)n2)CC1`, the inhibition in test [1] is 70% (active); in test [2], 47.9%; in test [3], 53.1%.
As to `COc1ccc2[nH]c(=O)c(CN(Cc3cccnc3)S(=O)(=O)c3ccccc3F)cc2c1`, the inhibition in test [1] was 56.7% (active); in test [4] it was 86.3% (active); in test [5], 109%; in test [6], 103%.
Regarding `O=C(CSc1nc(Nc2ccccc2)nc(N2CCOCC2)n1)Nc1cc(Cl)ccc1O`, the inhibition in test [1] was 78.8% (active); in test [2] it was 98.4%; in test [3], 101%.
With `CN(O)C(=S)c1ccccc1`, the inhibition in test [1] is 89.1% (active); in test [2] it was 27%; in test [3], 78.7%; in test [7] it was 0.489%; in test [8] it was -19.9%.
Consider `O=C(Nc1cccc(-c2cccc(Cl)c2)c1)C1CCN(C2CCC2)CC1`, for which the values for the inhibition in test [1], in test [2] and in test [3] were 92.8% (active), 98% and 98.9%, respectively.
Regarding `CC(C)CC1C(=O)N(Cc2cn(CC3CCCCC3)nn2)CCS(=O)(=O)N1Cc1ccc(-c2ccc(Cl)cc2)cc1` (stereo not drawn), in test [4], the inhibition was 32.8% (inactive).
Same read-out and setting: next, `Clc1ccc2c(c1)C1=C(C(c3ccncc3)O2)C(c2ccc(Br)cc2)n2ncnc2N1` (stereo not drawn): 50% (active).
As to `CCCc1nc2c(c(=O)c3ccccc3n2C)c(=O)n1C1CCCCCC1`, in test [4], the inhibition is 46.9% (active).
As to `COc1cncc(-c2cnc3sc(NCCc4ccccn4)nn23)c1`, the inhibition in test [4] was 76.6% (active); in test [5], 102%; in test [6], 109%.
In the case of `O=C1OC(Oc2ccc(Br)cc2)(c2ccccc2)c2ccccc21` (stereo not drawn), in test [4], the inhibition is 4.99% (inactive).
`O=C1Nc2ccccc2/C1=C/c1ccnc2ccccc12`: the values for the inhibition in test [4], in test [5] and in test [6] were 55% (active), 106% and 111%, respectively.
For `O=C(CSc1nc(C2CC2)nc2ccccc12)Nc1cccc(O)c1` the same measures were 50.6% (active), 90.6% and 79.8%.
For `CN(C)c1ccnc2sc3c(=O)n(Cc4ccccc4)cnc3c12`, in that order: 91.5% (active), 106% and 97.7%.
For `CC(=O)Oc1c(C(=O)c2nnc(C)o2)c(=O)n(Cc2ccccc2)c2ccccc12`, in that order: 59% (active), 112% and 101%.
In the case of `COc1cccc2sc(N(CCCN(C)C)C(=O)CCS(=O)(=O)c3ccccc3)nc12`, the inhibition in test [4] is 102% (active); in test [5] it was 88.9%; in test [6] it was 86.9%.
Turning to `COc1ccc(NC(=S)SC)cc1OC`, the inhibition in test [4] was 39.3% (inactive).
Regarding `O=[N+]([O-])c1ccc(Oc2ccc(F)cc2Br)c2ccncc12`, the figures for the inhibition in test [4], in test [5] and in test [6] were 77.7% (active), 116% and 103%, respectively.
Take `Cc1cc2nc(-c3ccco3)c(Cc3cccc(F)c3)n2c(C)c1Br`: the inhibition in test [4] was -41.6% (inactive).
For `CN(C)C(=O)c1cccc(-c2cnc3sc(NCc4ccc5c(c4)OCO5)nn23)c1`, the inhibition in test [4] is 97.2% (active); in test [5], 116%; in test [6], 106%.
In the case of `C=CCSc1nsc(NC(=O)Nc2cccc(C(C)=O)c2)n1`, the inhibition is 98.3% (active) in test [4], 109% in test [5] and 101% in test [6].
On to `Cc1ncc(CC(=O)n2cc(C(=O)c3cc(Cl)ccc3O)cn2)s1`, for which the inhibition in test [4] was 47.9% (active); in test [5] it was 100%; in test [6], 108%.
Take `Cc1ccc(CCC(=O)Nc2ncc(Cc3cc(Cl)ccc3Cl)s2)o1`: the inhibition in test [4] was 83.8% (active); in test [5] it was 101%; in test [6], 101%.
For `COc1ccc(CNc2ncnc3ccccc23)cc1`, the inhibition was 47.6% (active) in test [4], 112% in test [5] and 87% in test [6].
For `C=CCc1cc(S(=O)(=O)c2ccc(O)c(CC=C)c2)ccc1O`, the results for the inhibition in test [4], in test [5] and in test [6] were 48.8% (active), 111% and 99.2%, respectively.
For `COC(=O)c1ccc(NC(=O)c2ccccc2NS(=O)(=O)c2ccccc2)cc1`, in that order: 69.8% (active), 118% and 105%.
For the compound `CC(C)CC1C(=O)N(Cc2cn(Cc3ccco3)nn2)CCS(=O)(=O)N1Cc1ccc(-c2ccc(Cl)c(Cl)c2)cc1` (stereo not drawn), the inhibition in test [4] is 45.6% (active).
As to `COc1ccc(-c2ccc(CN3C(CC(C)C)C(=O)N(Cc4cn(CC5CCCCC5)nn4)CCS3(=O)=O)cc2)cn1` (stereo not drawn), in test [4], the inhibition is 36.1% (inactive).
`COc1ccc(NC(=O)c2cc(-c3cc(OC)c(OC)c(OC)c3)nc3ccccc23)c(OC)c1`: in test [4], the inhibition is 24.8% (inactive).
Turning to `COc1ccc(CNC(=O)C(c2ccc(O)cc2)N(Cc2ccco2)C(=O)c2snc(C(N)=O)c2N)cc1` (stereo not drawn), the inhibition in test [4] was 49.2% (active); in test [5], 114%; in test [6], 104%.
For `CCOC(=O)c1c(-c2ccccc2)oc2cc(Br)c(O)c(C=O)c12` the same measures were 90.8% (active), 90.8% and 84.3%.
For `COc1cc(OC)cc(C(=O)N[C@H](C(=O)Nc2nc3ccccc3[nH]2)C(C)C)c1` the same measures were 85.8% (active), 84.2% and 80.2%.
For `NC(=O)c1sc2nc3c(c(-c4ccccc4)c2c1N)CCC3`, in that order: 93.2% (active), 114% and 104%.
`CCOC(=O)C(C(=O)c1ccccc1)C(c1ccccc1)c1nccc2ccccc12` (stereo not drawn): the inhibition in test [4] is 14.4% (inactive).
